# PubChem BioAssay
# Active and inactive are the calls of the source. Unless noted, how the calls were made is not given here.
# Columns and labels:
# [1] = compound effects on lung adenocarcinoma cell viability – A549, calcein-AM fluorescence, 48 h, basal, profiling panel (AID 1162); settings: higher = more signal; further: test concentration not given here
# [2] = compound effects on differentiated 3T3-L1 adipocyte viability – cell-based, 3T3-L1 adipocytes, calcein-AM fluorescence, 48 h, basal, profiling panel (AID 1163); settings: 3T3-L1 adipocytes viability, higher = more signal; further: test concentration not given here
# [3] = compound effects on hepatocellular carcinoma cell viability – HepG2, calcein-AM fluorescence, 48 h, basal, profiling panel (AID 1164); settings: higher = more signal; further: test concentration not given here
# [4] = compound effects on multiple myeloma cell viability – MM1S, calcein-AM fluorescence, 48 h, basal, profiling panel (AID 1165); settings: higher = more signal;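 further: viability of MM1S multiple myeloma cells under basal unstimulated conditions; test concentration not given here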
# [5] = calcein-AM signal in unstimulated myeloma cells – cell-based, calcein-AM fluorescence, 48 h, PK04 Diversity Set, profiling panel (AID 1166); settings: RPMI8226 myeloma viability, higher = more signal;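 further: cells grown under basal conditions without added stimulus; test concentration not given here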
# [6] = JC-1 mitochondrial signal, unstimulated HepG2 cells – cell-based, JC-1 fluorescence, 24 h, 100 nL compound, profiling panel (AID 1167); settings: HepG2 mitochondrial potential, higher = more signal; further: test concentration not given here
# [7] = JC-1 mitochondrial signal, unstimulated adipocytes – cell-based, JC-1 fluorescence, 3T3-L1 adipocytes, 24 h, 100 nL compound, profiling panel (AID 1168); settings: JC-1 mitochondrial fluorescence, higher = more signal, called active from +8 up or from −8 down; further: test concentration not given here
# [8] = JC-1 mitochondrial signal, unstimulated myeloma cells – cell-based, JC-1 fluorescence, RPMI8226, 24 h, 100 nL compound, profiling panel (AID 1169); settings: JC-1 mitochondrial potential fluorescence, higher = more signal; further: test concentration not given here
# [9] = JC-1 mitochondrial signal, unstimulated MM1S myeloma – cell-based, JC-1 fluorescence, 24 h, 100 nL compound, profiling panel (AID 1170); settings: MM1S mitochondrial potential, higher = more signal; further: test concentration not given here
# [10] = resazurin metabolic signal in A549 cells – cell-based, resazurin fluorescence, 24 h, PK04 Diversity Set, profiling panel (AID 1171); settings: A549 viability, higher = more signal, called active from +8 up or from −8 down; further: test concentration not given here
# [11] = resazurin metabolic signal in HepG2 cells – cell-based, resazurin fluorescence, 24 h, PK04 Diversity Set, profiling panel (AID 1172); settings: HepG2 viability, higher = more signal; further: test concentration not given here
# [12] = budding yeast growth changes without added modifier – OD600, strain BY4716, 24 h, basal condition, primary screen (AID 1173); settings: S. cerevisiae BY4716 growth, OD600, 24 h; higher = more signal, called active from +8 up or from −8 down
# [13] = viability profiling in MM1S myeloma cells – cell-based, resazurin fluorescence, basal, 24 h, PK04 Diversity Set, profiling panel (AID 1174); settings: higher = more signal, called active from +8 up or from −8 down; further: test concentration not given here
# [14] = target: Dihydroorotate dehydrogenase (quinone), mitochondrial (Plasmodium falciparum (isolate 3D7)) (UniProt Q08210); test: inhibition of P. falciparum DHODH – biochemical, C-terminal His tag, absorbance 600 nm, primary screen (AID 1175); settings: PfDHODH enzyme, DCIP absorbance 600 nm; higher = more signal, called active from +8 up or from −8 down;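 further: recombinant parasite enzyme with a five histidine tag at its C terminus; test concentration not given here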
# [15] = inhibition of PAO1 biofilm formation – strain PAO1, LB-PBS medium, absorbance 600 nm, primary screen (AID 1176); further: test concentration not given here; settings: P. aeruginosa PAO1 growth/biofilm, A600, 12 h; higher = more signal
# [16] = growth modulation of vineyard yeast isolate – strain RM11-1a, OD600, basal, 24 h, primary screen (AID 1177);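 further: cultures grown under basal conditions with no added stressor; test concentration not given here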; settings: S. cerevisiae RM11-1a growth, OD600, 24 h; higher = more signal, called active from +8 up or from −8 down
# [17] = growth of efflux-deficient E. coli DRC39 – strain DRC39, OD650, 24 h, E. coli filamentation inducers, primary screen (AID 1178);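 further: growth measured as culture turbidity by optical density at 650 nm; test concentration not given here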; settings: E. coli DRC39 acrAB, higher = more signal, called active from +8 up or from −8 down
# [18] = growth of efflux-deficient E. coli DRC39 – strain DRC39, OD650, 48 h, E. coli filamentation inducers, primary screen (AID 1179);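 further: screen aims at cell division blockers that make cells filament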; settings: E. coli DRC39 delta-acrAB growth, higher = more signal, called active from +8 up or from −8 down
# [19] = viability profiling in RPMI8226 myeloma cells – cell-based, resazurin fluorescence, basal, 24 h, PK04 Diversity Set, profiling panel (AID 1180); settings: higher = more signal;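 further: RPMI8826 multiple myeloma cell line at 5000 cells per well; test concentration not given here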
# [20] = target: E3 ubiquitin-protein ligase XIAP (Homo sapiens) (UniProt P98170); test: small molecules binding XIAP protein – biophysical, small-molecule microarray, fluorescence 635 nm, primary screen (AID 1181); settings: higher = more signal;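 further: score merges 667 nm emission and signal to noise over triplicate slides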
# Sequence of E3 ubiquitin-protein ligase XIAP (Homo sapiens) (P98170 whole entry, looked up): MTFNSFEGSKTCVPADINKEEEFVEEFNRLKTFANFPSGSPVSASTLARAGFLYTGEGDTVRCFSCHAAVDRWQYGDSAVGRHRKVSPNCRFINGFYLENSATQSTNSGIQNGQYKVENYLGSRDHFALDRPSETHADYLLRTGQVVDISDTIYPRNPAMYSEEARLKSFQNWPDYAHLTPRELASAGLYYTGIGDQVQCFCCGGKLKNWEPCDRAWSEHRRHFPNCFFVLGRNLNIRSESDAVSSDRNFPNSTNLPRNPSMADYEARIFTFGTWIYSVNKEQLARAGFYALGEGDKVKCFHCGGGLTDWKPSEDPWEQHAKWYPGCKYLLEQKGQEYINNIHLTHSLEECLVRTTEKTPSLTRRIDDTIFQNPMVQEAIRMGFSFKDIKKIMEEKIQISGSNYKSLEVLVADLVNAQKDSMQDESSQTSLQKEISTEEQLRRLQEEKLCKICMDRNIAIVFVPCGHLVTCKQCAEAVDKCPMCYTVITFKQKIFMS
# Sequence of Dihydroorotate dehydrogenase (quinone), mitochondrial (Plasmodium falciparum (isolate 3D7)) (Q08210 whole entry, looked up): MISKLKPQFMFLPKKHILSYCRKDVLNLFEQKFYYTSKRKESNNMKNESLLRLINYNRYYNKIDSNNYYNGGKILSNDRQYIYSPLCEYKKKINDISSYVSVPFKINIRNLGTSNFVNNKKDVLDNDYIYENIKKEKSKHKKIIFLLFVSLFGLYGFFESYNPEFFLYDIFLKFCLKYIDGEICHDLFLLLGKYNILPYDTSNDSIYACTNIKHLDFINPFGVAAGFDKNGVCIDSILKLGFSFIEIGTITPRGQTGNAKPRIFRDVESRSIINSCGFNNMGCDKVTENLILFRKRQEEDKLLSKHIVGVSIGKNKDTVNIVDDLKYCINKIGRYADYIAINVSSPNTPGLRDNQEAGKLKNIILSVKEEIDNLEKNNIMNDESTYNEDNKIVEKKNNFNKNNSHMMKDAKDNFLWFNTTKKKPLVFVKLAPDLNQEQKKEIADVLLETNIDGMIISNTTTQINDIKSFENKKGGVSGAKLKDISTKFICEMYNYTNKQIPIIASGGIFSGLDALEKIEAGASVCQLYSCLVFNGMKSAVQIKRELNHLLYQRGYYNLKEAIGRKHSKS
SMILES,z-score [1],z-score [2],z-score [3],z-score [4],z-score [5],z-score [6],z-score [7],z-score [8],z-score [9],z-score [10],z-score [11],z-score [12],z-score [13],composite z-score [14],z-score [15],z-score [16],z-score [17],z-score [18],z-score [19],composite z-score [20]
COCCCNC(=O)[C@@]1(Cc2ccccc2N=[N+]=[N-])N=C(c2ccc(OCCCO)cc2)O[C@H]1c1ccccc1,-1.07,0.538,-0.412,-1.41,-2.78,1.02,1.27 (inactive),-1.03,-0.34,0.308 (inactive),-0.0132,-0.632 (inactive),-0.681 (inactive),0.328 (inactive),0.441 (inactive),-0.115 (inactive),0.987 (inactive),-0.325 (inactive),-0.647,0.234
O[C@@H](Cc1ccccc1)[C@@H](/C=C/C1CC1)N(CC#Cc1ccccc1)Cc1cccc(Cl)c1,0.136,-0.166,0.891,-0.217,-0.0958,-0.549,0.274 (inactive),0.256,-1.16,2.89 (inactive),2.5,0.465 (inactive),1.61 (inactive),-0.312 (inactive),-0.131 (inactive),0.438 (inactive),0.839 (inactive),1.01 (inactive),2.06,-0.0931
C=CCC(OC(C)=O)[C@@H]1[C@@H](N(Cc2cc3ccccc3o2)C(=O)Cc2ccc(F)cc2)c2cc(OCCCO)ccc2N1C(=O)c1ccc2ccccc2c1 (stereo not given in full),-0.0032,-0.0993,1.93,-0.915,0.0905,0.855,0.0661 (inactive),-0.159,0.687,0.443 (inactive),-0.081,0.615 (inactive),0.514 (inactive),-1.04 (inactive),0.35 (inactive),-0.41 (inactive),-0.698 (inactive),-0.649 (inactive),0.304,0.555
CCOC(=O)C[C@H]1[C@H](OC(=O)c2cc3ccccc3oc2=O)[C@@H](NC(=O)Cc2ccc(OC)cc2)c2cc(OCCCO)ccc2N1C(=O)c1ccc2ccccc2n1,0.167,0.66,0.493,-0.171,0.865,-0.917,-0.0891 (inactive),-0.265,0.429,-0.341 (inactive),-0.604,-1.05 (inactive),-0.377 (inactive),0.0564 (inactive),-0.234 (inactive),-0.315 (inactive),0.928 (inactive),0.337 (inactive),-0.0615,-0.0414
NCCCCCNC(=O)[C@@H]1C[C@@H]2C(=O)NCC(=O)N2[C@@H]1c1cccc(OCCO)c1,-0.507,1.11,-0.531,-0.686,-0.947,1.5,-0.298 (inactive),0.00435,0.53,-0.505 (inactive),-0.727,-0.202 (inactive),0.584 (inactive),-0.73 (inactive),1.29 (inactive),0.561 (inactive),-0.0625 (inactive),-0.485 (inactive),0.974,0.012
C=CCNC(=O)[C@@H]1[C@H]2C(=O)O[C@H](c3ccccc3)[C@H](c3ccccc3)N2[C@H](c2ccc(O)cc2)[C@@]12C(=O)N(C(=O)OCCOC)c1ccc(C#CC3(O)CCCCCC3)cc12,0.0287,0.284,0.446,0.362,0.895,0.577,0.8 (inactive),0.244,-0.432,0.395 (inactive),0.919,0.444 (inactive),-0.689 (inactive),0.263 (inactive),-0.123 (inactive),0.3 (inactive),0.891 (inactive),0.957 (inactive),0.196,-0.391
COc1ccc([Si](C)(C)[C@@H]2[C@@H](CC(=O)N(CCO)Cc3ccccc3)O[C@]3(C(=O)N(c4ccccc4)c4ccccc43)[C@H]2C)cc1,-2.69,1.11,-4.56,-2.67,-4.36,-0.899,0.928 (inactive),-1.08,-2.3,-1.94 (inactive),-2.66,-1.74 (inactive),-5.11 (inactive),0.818 (inactive),1.26 (inactive),0.525 (inactive),1.21 (inactive),1.1 (inactive),-5.53,-0.112
COC(=O)[C@@]1(Cc2ccc(OC)cc2)[C@@H]2C(=CC(=O)[C@H]2CC(=O)C(=O)N(C)C)CN1C(=O)c1ccccc1,-1.85,0.271,-1.12,-2.29,-4.37,0.607,-0.283 (inactive),-0.843,-1.16,-1.34 (inactive),-1.2,1.61 (inactive),-2.16 (inactive),-0.626 (inactive),2.16 (inactive),0.625 (inactive),-0.575 (inactive),-0.798 (inactive),-3.26,0.22
C=C(COC)/C(=C/C[C@H](OC(=O)c1ccncc1)c1ccccc1OCCO)c1cnc2ccccc2c1,0.265,0.688,-0.693,-2.28,-0.533,1.23,-0.296 (inactive),-0.32,-0.0279,2.05 (inactive),2.02,-0.865 (inactive),0.247 (inactive),-3.12 (inactive),-0.104 (inactive),-0.0351 (inactive),0.213 (inactive),-0.121 (inactive),0.377,-0.0102
O=C(CS)NCCCCCCNC(=O)[C@H]1C[C@H]2C(=O)N[C@@H](Cc3ccccc3)C(=O)N2[C@H]1c1ccc(O)cc1,0.215,0.0724,-0.521,-1.51,0.388,-1.57,-1.09 (inactive),-0.254,0.046,1.26 (inactive),0.504,0.588 (inactive),-0.619 (inactive),-0.0269 (inactive),0.836 (inactive),0.252 (inactive),0.0577 (inactive),-0.983 (inactive),0.158,-0.166
COc1cc2c(cc1OC)CN(C(=O)[C@@H]1[C@H]3C(=O)O[C@H](c4ccccc4)[C@H](c4ccccc4)N3[C@H](c3ccc(OCCO)cc3)[C@@]13C(=O)Nc1ccccc13)CC2,1.47,1.04,1.35,0.48,0.834,-0.221,0.876 (inactive),-0.592,-1.17,0.319 (inactive),-0.44,1.39 (inactive),-1.54 (inactive),-1.09 (inactive),3.15 (inactive),4.05 (inactive),0.144 (inactive),0.919 (inactive),-0.0976,-0.0763
C#CCN([C@@H](Cc1ccc(O)cc1)C(=O)OC)[C@@H](/C=C/C1CC1)[C@H](O)Cc1ccccc1,-3.21,-0.0073,-3.12,-3.28,-4.06,-3.58,-0.0474 (inactive),-1.2,-1.58,-0.2 (inactive),-1.12,-2.71 (inactive),-0.758 (inactive),-0.228 (inactive),-0.672 (inactive),-0.136 (inactive),-0.933 (inactive),-0.737 (inactive),-0.61,0.798
CCCC[C@@H]1C[C@H]1[C@@H](NC(=O)c1cccs1)c1ccc(C(F)(F)F)cc1,-1.36,-0.249,-0.655,-0.771,-1.47,-1.04,-1.23 (inactive),0.404,-0.917,0.724 (inactive),-0.117,1.95 (inactive),-0.6 (inactive),0.322 (inactive),0.771 (inactive),1.83 (inactive),-0.82 (inactive),-0.734 (inactive),-0.601,0.0408
COCCCNC(=O)[C@@]1(Cc2ccccc2CN=[N+]=[N-])N=C(c2ccc(OCCCO)cc2)O[C@H]1c1ccccc1,-1.15,0.759,-0.798,-2.93,-4.32,0.331,-0.00801 (inactive),-1.25,-0.69,0.385 (inactive),0.636,0.41 (inactive),-0.88 (inactive),1.22 (inactive),-0.317 (inactive),1.92 (inactive),1.28 (inactive),0.242 (inactive),-1.75,-0.052
C=CCN1Cc2ccccc2[C@H]2OC(c3ccc(OCCCO)cc3)=N[C@@]2(CC=C)C1=O,-0.391,0.659,-0.121,-1.7,-2.4,2.11,0.661 (inactive),-0.807,-1.01,-1.18 (inactive),-0.594,-0.926 (inactive),-1.72 (inactive),-0.116 (inactive),0.507 (inactive),1.18 (inactive),0.36 (inactive),1.09 (inactive),-1.8,0.069
CC(C)N1C(=O)c2ccccc2[C@@H](C(=O)NC2CC2)[C@@H]1c1ccc(CO)cc1,0.798,0.774,0.476,-0.0123,0.282,0.507,0.319 (inactive),0.108,0.0665,0.743 (inactive),-0.146,0.164 (inactive),0.224 (inactive),-0.54 (inactive),0.277 (inactive),-0.716 (inactive),0.0426 (inactive),-0.452 (inactive),0.417,0.163
[N-]=[N+]=NCc1ccccc1C[C@@]1(C(=O)NCc2ccccc2)N=C(c2ccc(OCCCO)cc2)O[C@@H]1c1ccccc1N=[N+]=[N-],0.0629,-1.67,-0.236,-2.78,-3.5,0.917,0.898 (inactive),-1.11,-1.24,-0.0617 (inactive),0.279,0.85 (inactive),-0.806 (inactive),0.805 (inactive),1.39 (inactive),1.49 (inactive),0.423 (inactive),-0.335 (inactive),-0.686,-0.11
